Screens as filed in PubChem BioAssay.
In the library only some 2.7% were active in any assay of this set; here they are far more common.
TAG inh = inhibitors of triacylglycerol accumulation; AID 651582; inhibition, % at 12.5 µM; 230,000 tested, 0.66% active; H9c2 cells, Nile Red lipid (TAG) fluorescence; cells loaded with 200 µM oleic acid;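 active means pattern-corrected inhibition of lipid staining of at least 50% with the nuclear-stain viability signal not falling by more than 50%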;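 further: 0% = DMSO wells and 100% = triacsin C control wells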
NadD block = inhibitors of Staphylococcus aureus NadD; AID 602399; inhibition, % at 20 µM; 360,000 tested, 0.78% active; purified NadD enzyme, colorimetric absorbance read-out; in the data active means inhibition above about 26%
MPTP inh = permeability transition pore inhibition. AID 602449. 360,000 tested, 1.4% active. inhibition, % at 10 µM. isolated mouse mitochondria, Ca2+ swelling absorbance, 30 min;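 active means inhibition of 50% or more, scaled per plate between neutral and stimulator controls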;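 further: 0% = DMSO wells given calcium and 100% = 1 mM EGTA wells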
aDG glyco up = increases alpha dystroglycan glycosylation | Pro5-aDG cells, alpha-DG glycosylation AlphaScreen (IIH6); 0% Pro5, 100% B10-LARGE cell signal | activation, % at 10 µM | 360,000 tested, 0.22% active;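 active means activation of at least 8% versus controls, or a plate z-score of at least 8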;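 further: Pro5 are CHO cells carrying HIG-tagged alpha-DG that lacks glycosylation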
MPTP counter = Rhodamine 123 counter-screen of mitochondrial pore hits; shares compounds with MPTP inh; isolated mitochondria, membrane potential, Rhodamine 123 fluorescence; inhibition, % at 10 µM; 5,000 tested, 78% active; in the data active means inhibition above about 22%;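 further: 0% = DMSO vehicle and 100% = positive control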
MPTP swell DR = MPTP inhibition, dose response swelling confirmation; shares compounds with MPTP inh; isolated mitochondria swelling, absorbance; IC50, µM; 780 tested, 58% active; in the data active means IC50 below about 20 µM
MPTP counter DR = counter-screen for mitochondrial permeability transition pore inhibitors, dose response; IC50, µM; 780 tested, 49% active; shares compounds with MPTP inh; isolated mitochondria counterscreen, fluorescence read-out; in the data active means IC50 below about 80 µM
* hit, by the source's call; i = inactive; . = no result given.

SMILES	TAG inh	NadD block	MPTP inh	aDG glyco up	MPTP counter	others
Fc1ccc(-c2nc3ccc(Br)cn3c2Cc2ccccc2C(F)(F)F)cc1	.	6	0	5	.
O=C(c1cc(C2CC2)nc2ccc(Br)cc12)N1N=C(C(F)F)CC1(O)C(F)F (configuration not stated)	.	10	75*	0	84*
COc1ccc(Br)c(Cn2c(C)c(C(=O)NCc3ccc4c(c3)OCCO4)sc2=O)c1	11	-4	-1	0	.
c1ccc(CCNCc2ccco2)nc1	-7	-3	1	0	.
Cc1cccc(C(=O)N(C(=O)c2cccc(C)c2)N(C)C)c1	12	-3	0	0	.
C=CC[n+]1c(/C=C2\C=Cc3cc(C)ccc3N2CC)ccc2ccccc21	-6	11	112*	2	78*
O=C(CCN1CCN(c2ccccc2F)CC1)c1ccc(Br)cc1	-1	-5	112*	1	6	MPTP swell DR=i;MPTP counter DR=53*
O=C(Nc1ccc(NS(=O)(=O)c2ccc([N+](=O)[O-])cc2)cc1)c1ccco1	13	-1	-1	0	.
Cc1c(NC(=O)/C(C#N)=C/c2ccc(-c3ccccc3Cl)o2)c(=O)n(-c2ccccc2)n1C	-1	16	1	1	.
O=C(CCN1C(=O)c2ccccc2C1=O)Oc1ccc2ccccc2c1	7	4	-1	0	.
CC(=O)Nc1cccc(NC(=S)Nc2ccc(F)c(Cl)c2)c1	-2	-3	95*	0	87*
O=C(Nc1ccccc1NC(=O)c1c(F)c(F)c(F)c(F)c1F)c1c(F)c(F)c(F)c(F)c1F	5	-6	93*	0	95*
CCNC(=O)NC(=O)C(C)OC(=O)CNS(=O)(=O)c1c(Cl)cc(Br)cc1Cl (configuration not stated)	12	-6	-1	0	.
Cc1cc(-n2c(C)cc(C(=O)CSc3ncnc4ccccc34)c2C)no1	-82	5	97*	4	88*
CCOC(=O)[C@H]1[C@H]2COc3ccc(Br)cc3[C@@H]2N2C(=O)CN(CC3CCCO3)C(=O)[C@@]12C (some centres not stated)	12	0	-1	0	.
CCCOc1ccc(C(C(=O)OCCN(CC)CC)c2ccccc2)cc1 (configuration not stated)	-14	-5	82*	1	-1	MPTP swell DR=i;MPTP counter DR=73*
Cc1c(Cl)cccc1NC(=S)NNc1ncc(C(F)(F)F)cc1Cl	.	4	60*	0	76*
O=C1CNC(=O)N1CC(O)Cn1c2ccccc2c2ccccc21 (configuration not stated)	.	4	1	0	.
CC(C)(C)OC(=O)NCCCCCc1cn([C@@H](CO)C(=O)NCCCCCCCCCCC(=O)N2CCN(C(=O)OC(C)(C)C)CC2)nn1	-10	-3	99*	5.8*	109*
CC1=NN(c2ccc(Cl)cc2)C(=O)C1C(c1cccc(O)c1)c1c(C)[nH]n(-c2ccc(Cl)cc2)c1=O (configuration not stated)	.	17	101*	0	20*
C[C@@H](NC(=O)Cn1ccc(N)nc1=O)c1cccc2ccccc12	-3	0	0	0	.
CC(=O)c1ccc(NC(=S)NC(C)c2ccc(Cl)cc2Cl)cc1 (configuration not stated)	-6	-4	95*	2	69*
CN1CCCC(OC(=O)c2ccc(C(C)(C)C)cc2)C1 (configuration not stated)	2	-3	-1	0	.
CNC(=O)Nc1ccc(C2SCCS2)cc1	6	-3	4	0	.
Cc1ccccc1-c1nc(CN2CCC(C(=O)NC3CCN(Cc4ccccc4)CC3)CC2)c(C)o1	11	-5	68*	2	-8	MPTP swell DR=i;MPTP counter DR=75*
SMILES	TAG inh	NadD block	MPTP inh	aDG glyco up	MPTP counter	others
Cc1nnsc1C(=O)NC(=O)Nc1ccc(F)c(Cl)c1	2	0	59*	0	76*
CCc1ccc(NC(=S)NCc2ccccc2)cc1	10	-7	0	0	.
O=c1oc2c(-c3cccc(F)c3)cc(O)cc2s1	.	-3	84*	0	85*
COc1ccc(Cl)cc1N1C(=O)CN(Cc2cc(OC)c(OC)c(OC)c2)C1=S	.	-1	-1	0	.
Nc1[nH]c(C(=O)c2ccccc2)c(-c2ccc(Cl)cc2)c1C(=O)NCc1ccccc1	.	9	2	0	.
O=C(CNc1cccc(F)c1)Nc1cccc(S(=O)(=O)N2CCCCC2)c1	-16	-1	-3	0	.
CC(=O)c1cn(CCOc2ccccc2C)c2ccccc12	.	-2	96*	2	82*
O=C(Nc1ccc(NC(=O)c2ccc(Cl)c(S(=O)(=O)N3CCOCC3)c2)cc1)c1ccccc1	5	9	1	0	.
CC(CN(C)C)CN1c2ccccc2Sc2ccccc21 (configuration not stated)	34	-8	77*	0	-11	MPTP swell DR=7.1*;MPTP counter DR=>80
CCc1ccccc1NC(=S)Nn1cnnc1	-8	-2	1	0	.
Oc1ccc(C[C@H]2CNCCN2CCc2cccc3ccccc23)cc1	.	-9	76*	3	-8	MPTP swell DR=4.8*;MPTP counter DR=>80
CCOc1cc(CNCc2cccs2)cc(Br)c1OCC	.	-3	14	0	.
COc1cccc(-c2csc(N3CCN(C(=S)Nc4ccc(Cl)cc4)CC3)n2)c1	.	10	64*	0	70*
CC(C)c1ccc(NC(=O)CN2C(=O)NC3(CCCC3)C2=O)cc1	.	3	-1	0	.
COCC(C)n1c(C)cc(C(=O)CSc2nc3ccccc3c(=O)[nH]2)c1C (configuration not stated)	-1	-4	76*	1	35*
O=C(Nc1ccc(N2CCCC2)c(S(=O)(=O)Nc2cccc(C(F)(F)F)c2)c1)c1cccs1	.	17	74*	0	50*
O=C(NCCc1ccc(Cl)cc1)Nc1cccc(Cl)c1	.	-8	95*	0	94*
O=C(Nc1cc(Oc2ccc(Cl)cc2)cc([N+](=O)[O-])c1)c1ccco1	.	-6	91*	0	74*
CCCC1NC(=O)c2cc3ccccc3cc2-n2c1nc1ccc(C)cc1c2=O (configuration not stated)	-2	4	-1	0	.
COc1ccc(CCNc2ncnc3sccc23)cc1OC	-26	-2	95*	6	80*
O=C(NCc1cccnc1)c1cc(C2CCCCN2S(=O)(=O)c2ccc(F)cc2F)on1 (configuration not stated)	-10	1	0	0	.
CC(Cc1cccs1)NC(=O)Nc1cccc(Cl)c1 (configuration not stated)	-10	-5	87*	0	86*
CCCC1=NN(c2ccc([N+](=O)[O-])cc2)C(=O)/C1=C/N(C)C	.	2	5	0	.
Cc1cccc(OCCC(=O)Nc2ccc(F)c(Cl)c2)c1	.	-3	78*	1	79*
O=C(CSc1nc2ccccc2o1)Nc1cc(C(F)(F)F)ccc1N1CCOCC1	-46	-7	3	0	.
O=C(CSc1cccc2cccnc12)N/N=C/c1ccc(O)cc1	-8	-4	0	0	.
CC[n+]1ccc(/C=C/c2ccc(N(C)C)cc2)c2ccccc21	-9	-2	119*	0	68*
